Test systems include HCT-15 colon; HT29 colon; SNB-75 CNS; SNB-19 CNS; U251 CNS; PC-3 prostate; SK-MEL-5 melanoma; LOX IMVI melanoma; SK-MEL-28 melanoma; SK-MEL-2 melanoma; SN12C renal; UO-31 renal; TK-10 renal; ACHN renal; CAKI-1 renal; A498 renal; MOLT-4 leukemia; EKVX NSCLC; CCRF-CEM leukemia; UACC-62 melanoma.
Test in all cases: NCI-60 one-dose screen, 48 h (100 = growth as untreated, 0 = no growth, -100 = all killed)
Holding throughout (details): 10 µM unless noted

This is part of a sample that, as a whole, favours compounds with a hit. Of some 83,000 tested, about 20% had one in any assay.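 Method: cells in 96-well plates; compound added at one concentration; 48 h incubation; percent growth measured; values under 10 scored active.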 Values without a mark were called inactive. Activity calls are given as the source filed them.

As for `COC(=O)[C@H](Cc1cn(C)cn1)NC(=O)[C@@H](NC(=O)Nc1cc(C(F)(F)F)cc(C(F)(F)F)c1)C(C)C`, the growth in the test on HCT-15 colon was -87.6% [100 µM] (active); with HT29 colon, -81.4% [100 µM] (active); with SNB-75 CNS it was -99.8% [100 µM] (active); in the test on SNB-19 CNS, -90.3% [100 µM] (active); with U251 CNS, -95.3% [100 µM] (active); in the test with PC-3 prostate it was -89.6% [100 µM] (active). Further, the growth is -95.4% [100 µM] (active) in the test with SK-MEL-5 melanoma; -79.5% [100 µM] (active) in the test with LOX IMVI melanoma; -96.5% [100 µM] (active) in the test on SK-MEL-28 melanoma; -88.7% [100 µM] (active) in the test on SK-MEL-2 melanoma; -85.8% [100 µM] (active) in the test with SN12C renal; -94.9% [100 µM] (active) with UO-31 renal. Also, the growth in the test with TK-10 renal was -98.7% [100 µM] (active); with ACHN renal, -98.4% [100 µM] (active); in the test on CAKI-1 renal, -91.3% [100 µM] (active); in the test on A498 renal, -89.4% [100 µM] (active); in the test with MOLT-4 leukemia, -56.2% [100 µM] (active).

Regarding `CCCn1c(N)c(C(=O)CNc2ccc(I)cc2)c(=O)[nH]c1=O`, the growth in the test on HCT-15 colon is 22.7%; in the test with HT29 colon, 41.7%; with SNB-75 CNS it was 81.8%; in the test on SNB-19 CNS, 88.7%; in the test with U251 CNS, 28.8%; in the test on PC-3 prostate, 60.9%. The growth is 60.2% with SK-MEL-5 melanoma; 18.7% in the test on LOX IMVI melanoma; 51.7% in the test on SK-MEL-28 melanoma; -7.88% (active) in the test on SK-MEL-2 melanoma; 77.9% in the test with EKVX NSCLC; 44.6% in the test with SN12C renal. For the same compound, the growth in the test on UO-31 renal was 30.1%; with TK-10 renal it was 59%; in the test on ACHN renal it was 50.7%; with CAKI-1 renal it was 58.3%; in the test on A498 renal, 49.2%; in the test on CCRF-CEM leukemia, 55.9%. In addition, the growth in the test on MOLT-4 leukemia was 29.2%.

Regarding `O=C(Oc1ccccc1)C(Br)C(Br)c1ccccc1` (configuration not stated), the growth with HCT-15 colon was 95.4%; in the test with HT29 colon, 54.5%; in the test with SNB-75 CNS, 110%; with SNB-19 CNS, 104%; in the test on U251 CNS, 75.7%; with PC-3 prostate, 55.4%. Also, the growth in the test on SK-MEL-5 melanoma is 106%; in the test with LOX IMVI melanoma, 82.2%; in the test with SK-MEL-28 melanoma, 111%; in the test with SK-MEL-2 melanoma it was 95.3%; in the test with EKVX NSCLC it was 136%; with SN12C renal, 109%. Moreover, the growth in the test on UO-31 renal is 93.3%; in the test on TK-10 renal, 83%; in the test on ACHN renal, 78.2%; in the test with CAKI-1 renal, -66.7% (active); with A498 renal, 91.3%; with CCRF-CEM leukemia, -28.7% (active).

For the compound `CCN(CC)c1ccc(/C=C/C(=O)c2cccc(NS(C)(=O)=O)c2)cc1`, the growth with HCT-15 colon was 27.8%; in the test on HT29 colon it was 5.36% (active); with SNB-75 CNS, 48.4%; with SNB-19 CNS, 74.6%; in the test on U251 CNS, 41.6%; with SK-MEL-5 melanoma, 39.6%. Besides, the growth is 36.1% in the test with UACC-62 melanoma; 15% with LOX IMVI melanoma; 72.5% in the test with SK-MEL-28 melanoma; 83.1% in the test with SK-MEL-2 melanoma; 57.6% in the test with EKVX NSCLC; 40.3% in the test with SN12C renal. The growth in the test with UO-31 renal is 37.2%; with TK-10 renal it was 25.6%; with ACHN renal, 37.7%; with A498 renal, 22.8%; with CCRF-CEM leukemia, 13.3%; in the test on MOLT-4 leukemia it was 8.78% (active).

As to `O=C(O)CCNS(=O)(=O)c1ccc(-c2ccccc2)cc1`, the growth was 99.2% in the test on HCT-15 colon; 110% with HT29 colon; 90.6% in the test on SNB-75 CNS; 102% in the test with SNB-19 CNS; 89.6% in the test on PC-3 prostate; 97.9% in the test on SK-MEL-5 melanoma. For the same compound, the growth in the test on UACC-62 melanoma is 96.7%; with LOX IMVI melanoma it was 92.1%; in the test with SK-MEL-28 melanoma it was 94.3%; in the test with SK-MEL-2 melanoma, 0.624% (active); in the test on EKVX NSCLC it was 91.6%; in the test on SN12C renal, 95%. Further, the growth with UO-31 renal is 92.8%; in the test on TK-10 renal it was 136%; in the test with ACHN renal, 97.9%; with CAKI-1 renal, 104%; in the test with A498 renal, 115%; in the test on CCRF-CEM leukemia, 111%. In the test on MOLT-4 leukemia, the growth is 118%.

With `O=C(Nc1ccc(Cl)cc1)Nc1ccccc1CNc1nc(Nc2ccc(OCCN3CCCC3)cc2)ncc1Cl`, the growth in the test on HCT-15 colon was 6.28% (active); with HT29 colon it was 0.197% (active); in the test on SNB-75 CNS, -17% (active); in the test on SNB-19 CNS, 42%; in the test on PC-3 prostate, -8.19% (active); in the test on SK-MEL-5 melanoma, 50.2%. The growth with UACC-62 melanoma is 99.3%; in the test on LOX IMVI melanoma it was -95.1% (active); in the test with SK-MEL-28 melanoma, -77.7% (active); in the test on SK-MEL-2 melanoma it was 102%; with EKVX NSCLC, 33.7%; in the test with SN12C renal, 93.2%. Also, the growth in the test with UO-31 renal is -6.76% (active); in the test with TK-10 renal, -51.5% (active); with ACHN renal it was -54.4% (active); in the test on CAKI-1 renal it was 5.67% (active); in the test with A498 renal, 75.6%; with CCRF-CEM leukemia, 4.29% (active). For the same compound, the growth in the test with MOLT-4 leukemia is -13.4% (active).

With `Cc1ccc(OCC(=O)Nc2ccc(Oc3ccccc3)cc2)c([N+](=O)[O-])n1`, the growth is 95.2% in the test with HCT-15 colon; 95% in the test with HT29 colon; 78.8% in the test on SNB-75 CNS; 58.7% in the test on SNB-19 CNS; 85% in the test on U251 CNS; 44.2% in the test with SK-MEL-5 melanoma. The growth in the test on UACC-62 melanoma was 60.9%; in the test with LOX IMVI melanoma, 89.6%; with SK-MEL-28 melanoma it was 111%; with SK-MEL-2 melanoma, 30.9%; in the test with EKVX NSCLC, 89.5%; with SN12C renal it was 68.5%. The growth in the test with UO-31 renal is -38.4% (active); with TK-10 renal, 92.2%; in the test on ACHN renal it was 101%; in the test with CAKI-1 renal, 84.3%; in the test on A498 renal it was 107%; in the test with CCRF-CEM leukemia, 88%. Besides, the growth with MOLT-4 leukemia is 81.8%.

For `C[N+]1(C)C2CC[C@@H]1CC(OC(=O)C(O)c1ccccc1)C2` (some centres not stated), the growth in the test with HCT-15 colon is 105%; in the test on HT29 colon, 103%; in the test on SNB-75 CNS it was 99%; with SNB-19 CNS, 110%; in the test on PC-3 prostate, 99.5%; in the test with SK-MEL-5 melanoma it was 102%. For the same compound, the growth is 102% in the test with UACC-62 melanoma; 102% with LOX IMVI melanoma; 113% in the test on SK-MEL-28 melanoma; 150% with SK-MEL-2 melanoma; 99.4% with EKVX NSCLC; 87.3% in the test on SN12C renal. Further, the growth in the test with UO-31 renal was 85.3%; with ACHN renal, 106%; in the test on CAKI-1 renal, 84.1%; in the test with A498 renal it was 109%; in the test on CCRF-CEM leukemia, 93.1%; with MOLT-4 leukemia it was 126%.

Source of the values: PubChem BioAssay (NCI).
